Several values for one entry are separate records, joined by “and”; a condition that tells them apart may be missing. Equal entries are not always repeated. This is part of a sample that, as a whole, favours compounds with a hit. Of some 83,000 tested, about 20% had one in any assay.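 Cells were grown in 96-well plates and exposed to the test compound at a single concentration for 48 hours; results are reported as percent growth, with values below 10 considered active.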 Activity calls are given as the source filed them.

Test systems include DU-145 prostate; K-562 leukemia; MALME-3M melanoma; MDA-MB-231 breast; RXF 393 renal; SF-268 CNS; SF-295 CNS; SF-539 CNS; UACC-257 melanoma; M14 melanoma.
Common to all, as to assay: NCI-60 one-dose screen, 48 h (100 = growth as untreated, 0 = no growth, -100 = all killed)
What all share (conditions): 10 µM unless noted

As for `Cc1ccc(S(=O)(=O)Nc2nc3ccccc3nc2Nc2ccc3nsnc3c2)cc1`, the growth in the experiment with DU-145 prostate was 71.2% (inactive) and 62.5% (inactive); in the experiment on K-562 leukemia, 32.8% (inactive) and 35.3% (inactive); with MALME-3M melanoma, 33.3% (inactive) and 9.84% (active); in the experiment on MDA-MB-231 breast, 73.7% (inactive) and 68.8% (inactive); in the experiment on RXF 393 renal it was 80.3% (inactive) and 87.8% (inactive); with SF-268 CNS, 52.2% (inactive) and 54.5% (inactive). The growth with SF-295 CNS is 25.2% (inactive) and 26.7% (inactive); in the experiment with SF-539 CNS it was 63.9% (inactive) and 60.8% (inactive); in the experiment on UACC-257 melanoma, 27% (inactive) and 54.4% (inactive).
Take `O=[N+]([O-])c1ccc(N/N=C\c2cc(Br)ccc2O)nc1`: the growth with DU-145 prostate was 31.8% (inactive) and 24.4% (inactive); in the experiment on K-562 leukemia, 20.6% (inactive) and -3.71% (active); in the experiment with MALME-3M melanoma, 16.6% (inactive); with MDA-MB-231 breast, 11% (inactive) and 24.3% (inactive); in the experiment on RXF 393 renal, 44.2% (inactive) and 48.2% (inactive); with SF-268 CNS, 22.3% (inactive) and 19.7% (inactive). Further, the growth was 6.95% (active) and 7.63% (active) in the experiment on SF-295 CNS; 8.15% (active) and 9.56% (active) in the experiment with SF-539 CNS; 9.18% (active) and -3.76% (active) with UACC-257 melanoma.
Consider `O=C(Nc1ccc(Cl)cc1)c1cc2ccccc2cc1O`, for which the growth in the experiment with DU-145 prostate was 29.6% (inactive) and 10% (inactive); in the experiment with K-562 leukemia it was 14.1% (inactive) and 7.46% (active); in the experiment with MALME-3M melanoma, 29.4% (inactive) and 17% (inactive); in the experiment on MDA-MB-231 breast it was 52.7% (inactive) and 41.7% (inactive); in the experiment on RXF 393 renal it was 53.6% (inactive) and -17% (active); in the experiment with SF-268 CNS it was 53.6% (inactive) and 24.9% (inactive). In addition, the growth is 10.2% (inactive) and 3.7% (active) in the experiment with SF-295 CNS; 22.7% (inactive) and 12.5% (inactive) in the experiment on SF-539 CNS; 20.7% (inactive) with UACC-257 melanoma; 55% (inactive) and 7.47% (active) with M14 melanoma.
Regarding `Oc1ccc(/C=C/c2ccccc2)cc1`, the growth in the experiment with DU-145 prostate was 50.9% (inactive) and 58.4% (inactive); in the experiment with K-562 leukemia, 64.7% (inactive) and 58.4% (inactive); with MALME-3M melanoma, 97.9% (inactive) and 71.7% (inactive); with MDA-MB-231 breast it was 57.4% (inactive) and 47.1% (inactive); with RXF 393 renal, 75.9% (inactive) and 91% (inactive); in the experiment on SF-268 CNS it was 53.7% (inactive) and 62.5% (inactive). Moreover, the growth in the experiment on SF-295 CNS is 82.8% (inactive) and 81% (inactive); in the experiment with SF-539 CNS, 79.6% (inactive) and 68.7% (inactive); in the experiment on UACC-257 melanoma, 100% (inactive) and 87.9% (inactive); with M14 melanoma, 68% (inactive) and 73.4% (inactive).
In the case of `CC(C)CNC(=O)c1ccccc1C(=O)NC1(C(=O)NCC(C)C)CCCC1`, the growth in the experiment with DU-145 prostate is 111% (inactive) and 109% (inactive); in the experiment with K-562 leukemia, 102% (inactive); in the experiment with MALME-3M melanoma, 125% (inactive); in the experiment on MDA-MB-231 breast it was 109% (inactive) and 105% (inactive); in the experiment with RXF 393 renal, 113% (inactive) and 130% (inactive); with SF-268 CNS it was 104% (inactive). The growth is 111% (inactive) and 105% (inactive) with SF-295 CNS; 100% (inactive) in the experiment on SF-539 CNS; 102% (inactive) and 106% (inactive) in the experiment with UACC-257 melanoma; 108% (inactive) and 102% (inactive) in the experiment with M14 melanoma.
For the compound `CCN(CC)CCNc1cc(-c2cccc(OC(F)(F)F)c2)nc2ccc(N3CCCC3)cc12`, the growth was 60.6% (inactive) and 19% (inactive) and 45.4% (inactive) with DU-145 prostate; -23% (active) and -25.5% (active) and -21% (active) with K-562 leukemia; -50.9% (active) and -42.3% (active) and -14.1% (active) in the experiment with MALME-3M melanoma; 0.557% (active) and -6.72% (active) and -8.3% (active) with MDA-MB-231 breast; 16.3% (inactive) and -15.5% (active) and 34.2% (inactive) in the experiment with RXF 393 renal; 61.1% (inactive) and 18.8% (inactive) and 34.5% (inactive) with SF-268 CNS. Moreover, the growth is 72% (inactive) and -26.3% (active) and 35.1% (inactive) in the experiment with SF-295 CNS; 31.6% (inactive) and -38.2% (active) and 56.9% (inactive) with SF-539 CNS; 62.5% (inactive) and -10.1% (active) and -0.682% (active) in the experiment with UACC-257 melanoma; -85.8% (active) and -56.6% (active) and -63.5% (active) in the experiment with M14 melanoma.
For `Oc1ccccc1/C=N\NC(=S)N/N=C/c1ccccc1O`, the growth with DU-145 prostate was 55% (inactive) and 44.6% (inactive); in the experiment on K-562 leukemia, 26% (inactive); in the experiment on MALME-3M melanoma it was 39.6% (inactive) and 42.9% (inactive); in the experiment on MDA-MB-231 breast it was 55% (inactive) and 44.2% (inactive); in the experiment on RXF 393 renal, 80.7% (inactive) and 63.9% (inactive); in the experiment on SF-268 CNS it was 50% (inactive) and 37% (inactive). Also, the growth in the experiment on SF-295 CNS is 22.4% (inactive) and 30.6% (inactive); in the experiment on SF-539 CNS it was 45.4% (inactive) and 23.2% (inactive); in the experiment on UACC-257 melanoma, 40.3% (inactive) and 34.2% (inactive); in the experiment with M14 melanoma, 24.4% (inactive) and 24.5% (inactive).
On to `CNC(=O)c1cc(Oc2ccc(NC(=O)Nc3ccc(Cl)c(C(F)(F)F)c3)cc2)ccn1`, for which the growth with DU-145 prostate is 20.7% (inactive) and 13.7% (inactive); with K-562 leukemia, 1.27% (active) and 29.2% (inactive); in the experiment on MALME-3M melanoma it was -40.2% (active) and 53% (inactive); in the experiment on MDA-MB-231 breast it was -34% (active) and -34.5% (active); in the experiment on RXF 393 renal, -35.8% (active) and -56.3% (active); in the experiment with SF-268 CNS, 25.7% (inactive) and 7.26% (active). In addition, the growth in the experiment on SF-295 CNS is 10.7% (inactive) and 6.13% (active); in the experiment with SF-539 CNS, -33.4% (active) and 10.8% (inactive); in the experiment with UACC-257 melanoma, -26.1% (active); with M14 melanoma, -4.68% (active) and 5.32% (active).
Regarding `CC(O)(CC(=O)CC(=O)c1ccccc1)c1ccccc1` (configuration not stated), the growth in the experiment with DU-145 prostate was 143% (inactive) and 102% (inactive); in the experiment with K-562 leukemia it was 91.2% (inactive); with MALME-3M melanoma, 113% (inactive) and 96.5% (inactive); in the experiment on MDA-MB-231 breast, 97.4% (inactive) and 88.5% (inactive); with RXF 393 renal it was 94.1% (inactive) and 93.3% (inactive); with SF-268 CNS, 110% (inactive) and 98.8% (inactive). The growth in the experiment on SF-295 CNS is 91.1% (inactive); with SF-539 CNS, 104% (inactive) and 108% (inactive); in the experiment with UACC-257 melanoma, 90.6% (inactive) and 110% (inactive); with M14 melanoma it was 96.1% (inactive) and 96% (inactive).
For `CC(C)Cc1ccc(C(C)C(=O)NCc2ccc(Cn3c(=O)sn(CCCI)c3=O)cc2)cc1` (configuration not stated), the growth with DU-145 prostate was 94% (inactive) and -88.2% (active); in the experiment on K-562 leukemia it was 3.55% (active); in the experiment with MALME-3M melanoma, 92.4% (inactive) and -74.4% (active); in the experiment with MDA-MB-231 breast, 92.1% (inactive) and -62% (active); in the experiment with RXF 393 renal, -94.8% (active); in the experiment on SF-268 CNS it was 91% (inactive) and -64.5% (active). In addition, the growth with SF-295 CNS was 96.1% (inactive) and 35.9% (inactive); in the experiment with SF-539 CNS, 88.7% (inactive) and -96.6% (active); in the experiment with UACC-257 melanoma, 77.8% (inactive) and -19.9% (active).
Take `CN1CCN(Cc2occc(=O)c2O)CCN(C)CCN(Cc2occc(=O)c2O)CC1`: the growth is 124% (inactive) and 61.6% (inactive) with DU-145 prostate; 101% (inactive) and 16.6% (inactive) in the experiment with K-562 leukemia; 106% (inactive) and 72% (inactive) with MALME-3M melanoma; 106% (inactive) and 62.3% (inactive) in the experiment on MDA-MB-231 breast; 96.6% (inactive) and 72.9% (inactive) with RXF 393 renal; 113% (inactive) and 63.7% (inactive) in the experiment with SF-268 CNS. The growth with SF-295 CNS was 102% (inactive) and 76.2% (inactive); in the experiment on SF-539 CNS, 93.7% (inactive) and 48% (inactive); with UACC-257 melanoma, 61.6% (inactive); in the experiment with M14 melanoma it was 105% (inactive) and 52.9% (inactive).
As for `CN(C)CCCNC1=C(Cl)C(=O)c2ccccc2C1=O`, the growth is 75.2% (inactive) and 31.7% (inactive) in the experiment on DU-145 prostate; -46.7% (active) and -23.9% (active) with K-562 leukemia; -82.7% (active) and -88.9% (active) in the experiment on MALME-3M melanoma; 69.6% (inactive) and 41.9% (inactive) in the experiment with MDA-MB-231 breast; 122% (inactive) and 2.27% (active) in the experiment on RXF 393 renal; 102% (inactive) and 75% (inactive) in the experiment with SF-268 CNS. For the same compound, the growth is 87% (inactive) and 72.2% (inactive) in the experiment on SF-295 CNS; 102% (inactive) and 101% (inactive) in the experiment on SF-539 CNS; 28.4% (inactive) and -96.6% (active) with UACC-257 melanoma; -87% (active) and -99.1% (active) in the experiment on M14 melanoma.
As for `COc1ccc(/C(C#N)=C/c2ccccn2)cc1`, the growth was 107% (inactive) and 120% (inactive) in the experiment with DU-145 prostate; 101% (inactive) and 85.6% (inactive) in the experiment on K-562 leukemia; 129% (inactive) and 134% (inactive) in the experiment on MALME-3M melanoma; 107% (inactive) and 127% (inactive) in the experiment on MDA-MB-231 breast; 99% (inactive) and 96.4% (inactive) in the experiment on RXF 393 renal; 99.1% (inactive) and 122% (inactive) in the experiment with SF-268 CNS. For the same compound, the growth with SF-295 CNS is 102% (inactive) and 134% (inactive); in the experiment on SF-539 CNS, 108% (inactive) and 106% (inactive); in the experiment with UACC-257 melanoma, 110% (inactive) and 112% (inactive); in the experiment on M14 melanoma, 109% (inactive) and 111% (inactive).
For `CNc1cc(-c2cccc(OC(F)(F)F)c2)nc2ccc(N3CCCC3)cc12`, the growth in the experiment on DU-145 prostate was -43.5% (active) and 6.55% (active) and 12.9% (inactive); with K-562 leukemia, -42.3% (active) and -31.2% (active) and -12.4% (active); in the experiment on MALME-3M melanoma, -74.2% (active) and -88.1% (active) and -75.4% (active); in the experiment on MDA-MB-231 breast, -47.4% (active) and -63.4% (active) and -2.52% (active); with RXF 393 renal it was -64.4% (active) and -78.3% (active) and -67.5% (active); in the experiment on SF-268 CNS, 78.9% (inactive) and 61.6% (inactive) and 55.9% (inactive). Also, the growth was 82.8% (inactive) and -66.4% (active) and -74.5% (active) with SF-295 CNS; -76.6% (active) and -78.4% (active) and -68.4% (active) in the experiment with SF-539 CNS; 82% (inactive) and -59.4% (active) and -57.4% (active) in the experiment with UACC-257 melanoma; -87% (active) and -86.6% (active) and -76.4% (active) in the experiment on M14 melanoma.

The record behind these values is PubChem BioAssay (NCI).
